Assay outcomes as filed in PubChem BioAssay.
Only some compounds are listed: those with a hit (about 11% of all), similar ones and a draw of the others.
G9a inh = G9a (human) methyltransferase inhibition | Q96KQ7 | G9a H3K9 monomethylation, AlphaScreen, 2 h | Potency, µM (titrated, usually from 102 µM), for the others: at the highest dose activity, negative = inhibition, hits mostly inhibitors | 350,000 compounds, 8.8% hits | AID 504332; further: on the % scale 0 is the no-effect control and ±100 the full control effect; nearly all actives have a fitted effect of over 75% in size
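Quantitative HTS format: methyltransferase activity on a biotin-tagged H3K9 peptide is measured by AlphaScreen, using a rabbit anti-monomethyl-H3K9 antibody with streptavidin donor and anti-IgG acceptor beads. Final levels are 20 nM enzyme, 500 nM peptide, 20 uM SAM; 2 h RT.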
HP1b binding inh = inhibitors of HP1-beta chromodomain binding to methylated histone tails | P83916 | AlphaScreen HP1-beta / biotin-H3K9me3 peptide binding | AID 540317 | Potency, µM (doses to about 114 µM), for the others: at the highest dose activity change, negative = inhibition, usual class: inhibitors | 390,000 compounds, 0.56% hits; further: nearly all actives have a fitted effect of over 70% in size
Target sequence (P83916 whole entry, looked up): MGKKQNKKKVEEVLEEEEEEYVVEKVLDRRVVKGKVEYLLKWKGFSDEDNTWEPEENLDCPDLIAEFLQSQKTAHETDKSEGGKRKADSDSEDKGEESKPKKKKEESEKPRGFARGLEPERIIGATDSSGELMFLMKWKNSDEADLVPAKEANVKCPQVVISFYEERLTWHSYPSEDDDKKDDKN
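Compound inhibition of the preformed complex between 50 nM HP1-beta and 50 nM biotinylated H3K9me3 peptide was read by AlphaScreen. Buffer was PBS pH 7.4 with 0.01% Tween-20. Incubations ran 30 min at room temperature, with 10 ug/mL donor/acceptor beads.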
JMJD2A Tudor inh = blocks the human JMJD2A Tudor domain. AID 504339. O75164. 390,000 compounds, 4.4% hits. AlphaScreen JMJD2A-Tudor / H3K4me3 peptide binding. Potency, µM (highest dose often 114 µM), inactives show at the top dose activity change, negative = inhibition, hits mostly inhibitors; further: on the % scale 0 is the no-effect control and ±100 the full control effect; nearly all actives have a fitted effect of over 50% in size
VDR inhibitor = inhibitors of human vitamin D receptor. VDR-SRC2-3 peptide fluorescence polarization, 2 h. Potency, µM, for inactives: max response, negative = inhibition, hits mostly inhibitors. 400,000 compounds, 0.93% hits; further: on the % scale 0 is the no-effect control and ±100 the full control effect
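Inhibition of the VDR/SRC2-3 peptide interaction is quantified by fluorescence polarization. Compounds (23 nl, pintool) incubate with the reagents for 2 hours at ambient room temperature.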
PLK1 PBD block = blocks phosphopeptide binding to human PLK1 polo-box domain | Potency, µM, inactives show max response, negative = inhibition, actives largely listed as inhibitors | Plk1 PBD binding of FITC phosphopeptide, fluorescence polarization | P53350 | 360,000 compounds, 2.8% hits; further: series mostly up to about 57 µM; on the % scale 0 is the no-effect control and ±100 the full control effect; nearly all actives have a fitted effect of over 65% in size
Target sequence (P53350 whole entry, looked up, the tested form may be a part): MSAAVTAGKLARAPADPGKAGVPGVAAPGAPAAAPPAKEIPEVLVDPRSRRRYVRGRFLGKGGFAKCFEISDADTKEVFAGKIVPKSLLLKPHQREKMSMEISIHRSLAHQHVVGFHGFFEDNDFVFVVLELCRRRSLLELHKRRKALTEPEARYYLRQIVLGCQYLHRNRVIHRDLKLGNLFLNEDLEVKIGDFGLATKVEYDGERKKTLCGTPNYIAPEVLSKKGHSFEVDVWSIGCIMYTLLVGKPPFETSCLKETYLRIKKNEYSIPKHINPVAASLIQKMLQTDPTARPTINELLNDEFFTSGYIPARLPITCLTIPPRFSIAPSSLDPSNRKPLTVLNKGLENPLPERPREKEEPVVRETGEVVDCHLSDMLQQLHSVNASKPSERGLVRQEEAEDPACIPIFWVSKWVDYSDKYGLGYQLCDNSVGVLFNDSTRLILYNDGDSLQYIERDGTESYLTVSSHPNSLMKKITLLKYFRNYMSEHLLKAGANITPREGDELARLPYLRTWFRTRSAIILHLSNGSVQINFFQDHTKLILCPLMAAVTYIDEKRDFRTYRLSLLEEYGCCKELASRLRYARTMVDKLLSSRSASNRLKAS
BAZ2B block = BAZ2B (human) inhibition; Q9UIF8; AlphaScreen BAZ2B-H3K14Ac peptide displacement; Potency, µM (highest dose often 114 µM), for inactives: top-dose activity change, negative = inhibition, hits mostly inhibitors; 360,000 compounds, 4.4% hits; further: on the % scale 0 is the no-effect control and ±100 the full control effect; nearly all actives have a fitted effect of over 60% in size
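In this displacement format the biotinylated H3(5-23) peptide acetylated at Lys14 serves as ligand at 50 nM, with BAZ2B at 50 nM in PBS pH 7.4 containing 0.01% Tween-20. Donor and acceptor beads are 10 ug/mL final.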
* marks the source's active call; other numbers are inactive results; ? = inconclusive; . = not tested or not shown; ! = not active in a repeat; [ ] = dose if it differs, or a comment. The call rests on the fitted dose curve; in most records, active means well fitted curve in the direction sought with a large enough effect; inconclusive means small, poorly fitted or top-dose-only effect, or another doubt; inactive means no such curve, though single readings can be large; an effect the other way counts as inactive or inconclusive. Potency means the concentration at half of the fitted maximal effect.

SMILES | G9a inh | HP1b binding inh | JMJD2A Tudor inh | VDR inhibitor | PLK1 PBD block | BAZ2B block
Cn1c(N)c(C(=O)COC(=O)[C@H](Cc2ccccc2)N2C(=O)c3ccccc3C2=O)c(=O)n(C)c1=O | 0.7% | 18.9% | -26.2% | -7.4% | -4.8% | -8.9%
Cc1ccccc1OCc1nc2ccccc2c(=O)n1/N=C/c1cccc([N+](=O)[O-])c1 | 26.3%[59 µM] | -1.0% | -23.6% | -12.8% | -4.2% | 6.2%
O=C(CSc1nccn1Cc1ccc(Cl)cc1)Nc1ccc2c(c1)OCCO2 | ? | -11.9%[57 µM] | 50.1µM* | -1.9% | . | ?
COCCNc1nc(C)c(C(C)=O)s1 | 39.8µM* | 45.0% | -14.9% | ? | -10.1% | -28.6%
Cc1cccc(N2CCN(Cc3cc(=O)oc4cc(C)ccc34)CC2C)c1 (stereo not drawn) | -31.1%[59 µM] | 14.2% | -29.9% | 14.7% | . | -34.7%
O=C(N/N=C/c1cccc(O)c1)c1cc(C2CC2)nc2ccccc12 | 7.4% | 31.7% | -10.0% | -5.1% | -0.1% | -15.3%
COC(=O)c1cc(O)c(O)c(O)c1 | 39.8µM* | ? | 20µM* | -3.6% | 0.6% | 79.4µM*
COc1ccc(N(C)S(=O)(=O)c2cccc(C(=O)NC3=NCCS3)c2)cc1 | 70.8µM* | 16.5% | -14.3% | -9.5% | -9.6% | 13.5%
COC(=O)C1=C(C)N(Cc2ccccc2)C(=NCCc2cccnc2)N[C@H]1c1ccccc1 | 31.6µM*! | 4.9% | ? | -4.4% | -2.2% | 56.2µM*
Cc1ccc(C)c(S(=O)(=O)N2CCN(C(=O)/C=C/c3ccco3)CC2)c1 | -21.2%[12.7 µM] | ? | 44.7µM* | 89.1µM* | ? | ?
C[n+]1ccccc1/C=C1\Sc2ccccc2N1CCO | 50.1µM* | 32.7% | ? | -1.5% | 9.8% | ?
CCCCC(=O)NC(c1ccco1)c1cc(Cl)c2cccnc2c1O (stereo not drawn) | . | 30.8% | -14.3%[11.4 µM] | 1.8% | -21.9% | -13.2%
COc1ccc(-n2c(=O)c3c4c(sc3n3c(SC(C)C)nnc23)COC(C(C)C)C4)cc1 (stereo not drawn) | -52.4%[59 µM] | 53.0% | -2.7% | 4.3% | . | -4.5%
Cc1ccccc1NS(=O)(=O)c1nnc(NC(=O)c2ccccc2C)s1 | -39.4%[59 µM] | 25.5% | ? | 4.4% | -1.1% | 28.2µM*!
O=C(O)CSc1nnc(-c2ccc(Cl)cc2Cl)n1-c1ccc(Cl)cc1 | 12.6%[0.501 µM] | 31.9% | -17.1% | 0.4% | 8.9% | -14.8%
COc1ccc(C2C(C#N)=C(N)OC3=C2C(=O)CCC3)cc1OC (stereo not drawn) | -1.9% | 29.2% | -6.2% | 6.2% | -10.5% | -18.9%
Cc1[nH]c2ccccc2c1C(=O)C(C)OC(=O)c1ccc(Cl)nc1 (stereo not drawn) | -47.1% | 25.3% | -4.8% | -11.9% | 1.6% | -33.4%
CC(OC(=O)CCOc1ccccc1)C(=O)NC1CC1 (stereo not drawn) | 14.0%[0.501 µM] | 32.1% | -2.8% | -7.1% | -2.6% | -3.8%
COc1ccc(-c2nc(SCC(=O)NCc3ccco3)c(-c3ccccc3)[nH]2)cc1OC | 44.7µM* | -11.9% | ? | 0.7% | -6.2% | ?
CCOC(=O)CSc1c(-c2ccc(Cl)cc2)[nH]c2ccccc12 | -12.5%[59 µM] | 3.1% | 22.4µM* | ? | 5.97µM* | 8.6%
O=C(O/N=C(\c1ccccc1)c1ccccn1)c1ccc(Cl)c(Cl)c1 | 3.55µM* | 45.8% | -17.1% | -1.7% | -1.2% | 0.0%
O=C1C2CCCN2C(c2cccc(Br)c2)N1c1ccc(F)cc1 (stereo not drawn) | 70.8µM* | 39.0% | -6.3% | -7.9% | -11.1% | 8.8%
O=C(Cc1ccccc1F)NC1CCCN(Cc2ccc(Cl)cc2)C1 (stereo not drawn) | ? | 61.1% | -21.0% | -18.6% | -4.6% | 2.2%
O=C(COC(=O)C1(c2ccccc2F)CCCC1)NCc1cccs1 | 18.1% | 45.6% | -3.8% | -10.6% | -8.6% | 7.3%
COC(=O)c1ccc(OC)c(CN2C(=O)N(c3ccc(C(C)=O)cc3)S(=O)(=O)c3ccccc32)c1 | -3.4%[59 µM] | 26.8% | -19.3% | 14.6% | . | 0.1%
SMILES | G9a inh | HP1b binding inh | JMJD2A Tudor inh | VDR inhibitor | PLK1 PBD block | BAZ2B block
COc1ccc(NC(=O)CNS(=O)(=O)c2ccc(Cl)cc2)cc1 | ? | 10.5% | -10.3% | -2.6% | ? | 2.7%
COc1ccc(CCN2C(=O)CSCC2(C)C(=O)Nc2ccc3c(c2)OCCO3)cc1OC (stereo not drawn) | . | . | . | . | -0.3% | .
C/C(Cl)=C/Cn1c(SCc2ccc(Cl)cc2)nc2c1c(=O)[nH]c(=O)n2C | ? | 17.5% | 10.8% | ? | ? | -1.1%
Cc1ccc(NC(=O)CCCc2ccccc2)c([N+](=O)[O-])c1 | 3.16µM* | ? | ? | -12.3% | -3.6% | ?
O=C(Nc1cccc(C(=O)N2CCCC2)c1)C1CC1 | . | 30.1% | -15.1% | -13.6% | -18.1% | .
CC1CCC(NS(=O)(=O)c2ccc(Cl)nc2)CC1 (stereo not drawn) | 50.1µM* | 25.3% | 2.1% | -11.3% | -9.5% | 14.1%
S=C(NCc1ccco1)Nc1cc(-c2ccccc2)[nH]n1 | -150.9%[59 µM] | ? | ? | 12.6% | -15.7% | 39.8µM*
O=C(c1nc(-c2ccccc2)n(-c2ccccc2)n1)N1CCN(S(=O)(=O)c2ccccc2)CC1 | ? | -14.6% | 70.8µM* | -19.8% | ? | ?
O=C(NCCc1ccccn1)C(F)(F)C(F)(F)C(F)(F)C(F)(F)C(F)(F)C(F)F | ? | 10.2% | 50.1µM* | ? | 26.7µM* | 15.2%
CCOC(=O)c1cccc(NC(=O)c2cc3cc4ccc(C)cc4nc3s2)c1 | 12.6µM* | -13.4% | ? | 4.2% | . | -12.4%
O=C(O)c1ccccc1C(=O)Nc1cccc([N+](=O)[O-])c1 | -5.7% | 38.1% | -6.3% | 0.9% | 2.0% | 2.5%
CCOC(=O)c1c(C)sc(-c2c(-c3cc(C)ccc3C)[nH]c3c2c(=O)n(C)c(=O)n3C)c1O | ? | 4.5% | ? | 6.3% | . | 79.4µM*
COc1ccc(CNCC(O)COc2ccc(C(C)(C)c3ccccc3)cc2)cc1 (stereo not drawn) | -0.3%[2.33 µM] | ? | 10µM* | 0.4% | 9.4% | 39.8µM*
O[C@H]1CN(Cc2cccs2)[C@@H](c2ccccc2)C[C@@H]1n1cc(C2CC2)nn1 | . | . | . | . | -20.5% | .
O=C(NCC1CCCC(CNC(=O)Nc2ccc(Cl)cn2)C1)Nc1ccc(Cl)cn1 (stereo not drawn) | 6.9% | 8.9% | -12.9% | 11.0% | 0.7% | -17.4%
COc1ccc(C2c3c(nc(CCc4ccccc4)[nH]c3=O)Oc3ccc4ccccc4c32)cc1OC (stereo not drawn) | . | . | -17.7% | . | . | .
Cc1nc(NC(=O)CSc2cc(C)c3ccccc3n2)c(Cl)cc1Cl | 44.7µM* | 21.7% | -27.2% | -9.1% | ? | 0.0%
CCCCN1CCc2c([nH]c3c(C)cccc23)C1=O | -23.1%[59 µM] | ? | 20µM* | 14.1µM* | 3.36µM* | -20.1%
O=C(CSc1ccc2nnc(-c3cccnc3)n2n1)Nc1ccc(F)cc1F | . | 14.3% | -0.7% | 9.0% | -9.0% | -4.5%
Cc1cc(C)nc(Nc2n[nH]c(COc3ccccc3)n2)n1 | -0.1%[59 µM] | -3.5% | 31.6µM* | ? | 3.36µM* | -3.2%
